# A selection: hits, their analogues and other compounds. The true share with any hit is near 5.1%.
# S1P4 antag = S1P4 receptor antagonists, primary screen, cell-based | S1P4-expressing cells, antagonist mode, reporter read-out | Sphingosine 1-phosphate receptor 4 (Homo sapiens), O95977 | actives 0.26% (n = 220,000) | inhibition, % at 4.98 µM | AID 1510, 2009; in the data active means inhibition above about 29%
# Target sequence (O95977 whole entry, looked up): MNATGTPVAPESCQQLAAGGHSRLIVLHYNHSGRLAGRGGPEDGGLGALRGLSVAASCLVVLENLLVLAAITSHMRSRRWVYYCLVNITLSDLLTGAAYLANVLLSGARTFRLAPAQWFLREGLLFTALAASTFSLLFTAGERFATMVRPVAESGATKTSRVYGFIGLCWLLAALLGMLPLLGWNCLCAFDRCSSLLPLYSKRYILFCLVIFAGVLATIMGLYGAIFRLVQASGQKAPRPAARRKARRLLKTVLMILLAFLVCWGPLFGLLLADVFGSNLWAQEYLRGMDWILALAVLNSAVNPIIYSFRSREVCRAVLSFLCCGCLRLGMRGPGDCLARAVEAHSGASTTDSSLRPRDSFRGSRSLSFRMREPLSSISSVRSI
# KCC2 mod = KCC2 cotransporter modulators, thallium flux, primary screen, cell-based, HEK293 KCC2, FluoZin-2 fluorescence, MLSMR | Solute carrier family 12 member 5 (Homo sapiens), Q9H2X9 | KCC2 cells, thallium flux FluoZin-2 fluorescence | B-score of Tl+ flux slope (higher = more flux/activation; lower = inhibition) at 10 µM | actives 2.2% (n = 190,000) | AID 1456, 2008;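 active means thallium flux slope and its plate-corrected score both differing from the plate sample mean at a set confidence after two filtering rounds, in either direction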;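 further: slope of fluorescence scaled to starting intensity during 10 to 20 s after thallium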
# S1P3 antagonist = S1P3 receptor antagonists, primary screen, cell-based; CHO S1P3 NFAT-BLA reporter, FRET fluorescence, antagonist mode; inhibition, % at 4.98 µM; actives 0.27% (n = 170,000);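 active means inhibition above the plate cutoff, the mean inhibition of test wells on that plate plus 3 SD, cut at about 28% in these data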;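 further: cells challenged with S1P at its EC80 of 0.8 µM; blue over green emission ratio from cleaved BLA substrate after 4 h stimulation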
# RAM network inh = inhibitors of the yeast RAM network, primary screen, dse1pr::URA3 reporter, 5-FOA selection. S. cerevisiae dse1pr::URA3 reporter, 5-FOA growth OD615, 2 d; analog-sensitive cbk1-as2 kinase mutant strain. inhibition, % at 50 µM. actives 1.8% (n = 190,000). AID 868, 2007;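 active means inhibition above a set limit, 3 SD over mean compound inhibition, cut at about 8.4% in these data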;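 further: inhibition rescues growth on 5-FOA so higher OD means more RAM inhibition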
# ROMK mod = ROMK potassium channel modulators, primary screen, cell-based, thallium flux, MLSMR library. ATP-sensitive inward rectifier potassium channel 1 (Homo sapiens), P48048. AID 1918, 2009. actives 2% (n = 130,000). B-score at 10 µM. Tet-inducible ROMK, thallium flux fluorescence; actives lie on both sides;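 active means signal ratio slope over the read window, or its plate-corrected B-score, at least 3 SD from the plate mean, either direction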;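 further: B-score of the F/F0 ratio slope over 7 to 12 s after thallium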
# S1P4 ag = S1P4 receptor agonists, primary screen, cell-based | Sphingosine 1-phosphate receptor 4 (Homo sapiens), O95977 | S1P4-expressing cell line, agonist reporter assay | activation, % at 4.98 µM | actives 0.35% (n = 220,000) | AID 1509, 2009; in the data active means activation above about 11%
# Numbers stand for hits; n = inactive; x = not tested or not shown.
SMILES,S1P4 antag,KCC2 mod,S1P3 antagonist,RAM network inh,ROMK mod,S1P4 ag
O=C(NNc1ccccc1Br)C(=O)n1ccc2ccccc21,n,12,n,n,n,n
N#CC(c1ccc(Cl)cc1)(c1ncc(C(F)(F)F)cc1Cl)N1CCOCC1 (centres undefined),n,x,x,n,x,n
COc1ccccc1NC(=S)Nc1ccc2cn[nH]c2c1,n,n,n,n,n,n
CCOC(=O)COc1ccc(Br)cc1/C=C\c1[nH]c(=O)[nH]c(=O)c1[N+](=O)[O-],n,n,n,n,n,n
Cc1ccc2[nH]c(=O)c(-c3noc(CC(C)C)n3)cc2c1,n,n,n,x,x,n
CC1CCCCC1NC(=O)c1cncc(Br)c1 (centres undefined),n,n,n,n,x,n
Cc1nnc(SCc2ccc(F)cc2)n1NC/C=C/c1ccccc1,n,-4.7,x,n,x,n
O=C(CSc1oc(-c2cccs2)nc1S(=O)(=O)c1ccc(F)cc1)NCC1CCCO1 (centres undefined),n,x,n,9.1,x,n
C=CCN(CC=C)C(=S)NC(=O)c1ccc(C)c(Br)c1,n,45.3,n,n,x,n
CC1CCCN(C(=S)Nc2ccc(Nc3ccccc3)cc2)C1 (centres undefined),n,n,n,9.3,n,n
c1ccc(Cc2nnc(-c3ccccc3)o2)cc1,n,14,n,n,x,n
O=C(NC(=S)NCc1ccccc1)c1ccccc1F,n,15,x,n,x,n
Cn1cc(CNCc2cn(C)nc2-c2ccc(C3CCCCC3)cc2)cn1,n,n,n,n,n,n
CC(=O)C(C(C)=O)c1c(Cl)c(O)c(O)c2c(C(=O)c3ccccc3)coc12,n,-5.3,n,n,-3.4,n
Cc1ccc(-c2nnc(SCC#CCOC(=O)c3cccs3)o2)cc1,n,n,x,n,n,n
CCCCCNC(=O)C(C#N)c1nc2ccccc2nc1N1CCCC1 (centres undefined),n,n,n,n,x,n
CCOc1ccc(C(=O)Nc2ccc(NC(=O)c3cccs3)cc2)cc1[N+](=O)[O-],n,n,n,10.3,x,n
CCN(CC)C(=S)SCC(=O)Nc1nc(=O)c2ccccc2s1,n,15.6,n,n,n,n
CN(C)S(=O)(=O)Oc1ccsc1C(=O)Nc1ccc(Cl)c(Cl)c1,n,n,x,n,x,n
COC(=O)c1c(NS(=O)(=O)Cc2ccccc2)sc2c1CCCC2,n,45,x,n,n,n
CN(Cc1ccccc1)C(=S)NC(=O)C1CCCCC1,n,13.6,n,n,x,n
COc1cccc(OC)c1C(=O)NC(=S)N1CCN(c2ccc(C(F)(F)F)cc2[N+](=O)[O-])CC1,n,n,x,n,x,n
CCc1nc2sc3c(c2c(=O)n1N)CCC3,n,x,n,n,n,n
CCCCC(=O)OCC(=O)c1cc(C)n(-c2c(C)n(C)n(-c3ccccc3)c2=O)c1C,n,n,n,n,n,n
COc1ccc(CC(=O)Nc2c3c(nn2-c2cccc(Cl)c2)CS(=O)(=O)C3)cc1,n,n,x,9.2,x,n
SMILES,S1P4 antag,KCC2 mod,S1P3 antagonist,RAM network inh,ROMK mod,S1P4 ag
COc1cc(/C=C(\C#N)c2ccccn2)ccc1OCc1ccccc1Cl,n,n,n,9.7,x,n
Cc1ccc2nc(-c3ccsc3)c(NC3CCCC3)n2c1,n,n,n,n,n,n
CC1CCCC(NC(=S)NC(=O)c2cncc(Br)c2)C1C (centres undefined),n,51,n,n,n,n
Cc1ccc(C(=O)N[C@H](C(=O)OCC(=O)NC2CCS(=O)(=O)C2)C(C)C)cc1 (some centres undefined),n,n,n,n,n,n
Cc1ccc(-c2nc(-c3ccc(Cl)cc3)sc2CC(=O)O)c(C)c1,n,n,n,9.6,n,n
CCn1c(-c2cc3c(C(F)(F)F)nn(C)c3s2)n[nH]c1=S,n,x,x,n,x,n
CC(C)(C)C(=O)/C(=C\c1ccc([N+](=O)[O-])cc1)n1cncn1,54.8,n,x,n,x,n
CC(C)CNC(=S)NC(=O)c1ccc(F)cc1,n,18,n,n,n,n
Cc1oncc1-c1csc(-c2ccccc2Cl)n1,n,n,n,9.5,n,n
Cc1nc2c(ccc3nc(NC(=O)Cc4ccccc4)sc32)s1,n,n,n,11,n,n
CC(=O)N(C)c1ccc(C(O)(C(F)(F)F)C(F)(F)F)cc1,n,n,n,n,n,n
O=C(Nc1nnc(-c2ccc(Cl)cc2)o1)c1ccc(N2C(=O)CCC2=O)cc1,n,11.6,n,n,n,n
CC(C)CNC(=S)NC(=O)c1ccc(Cl)cc1Cl,n,39,n,n,x,n
COc1cccc(-c2nnc(NC(=O)c3ccccc3Br)o2)c1,x,n,n,x,x,x
O=C(Nc1ncc([N+](=O)[O-])s1)c1cccc([N+](=O)[O-])c1,n,x,n,x,x,n
O=C(Cc1ccccc1)N[C@@H](Cc1ccccc1)C(=O)O,n,n,n,n,x,n
O=C(NNC(=O)c1sccc1-n1cccc1)c1ccc(Cl)cc1,n,15,x,n,x,n
Cc1ccc(C2c3c(C)nn(-c4ccc([N+](=O)[O-])cc4)c3N=C3C(=O)Nc4ccccc4N32)cc1 (centres undefined),n,n,n,9.9,n,n
COC(=O)c1ccccc1NC(=O)c1ccc(COc2ccccc2)o1,n,n,n,9.6,x,n
O=C(CSc1nc2nn(-c3ccccc3)c(=O)c-2c2n1CCCCC2)NCCc1ccccc1,n,n,n,n,n,n
Cc1nn(C)cc1CN(C)S(=O)(=O)c1cccc([N+](=O)[O-])c1,n,n,n,n,n,n
O=C(COc1ccccc1)Nc1ccccc1Oc1ccccc1,n,n,n,n,n,n
S=C(N/N=C/c1ccc(Cl)cc1)N1CCOCC1,n,41,n,n,n,n
O=C1CNC(=O)N1CC(O)Cn1c2ccccc2c2ccccc21 (centres undefined),n,n,n,n,n,n
O=C(CSc1ncnc2c1oc1ccccc12)OCc1ccccc1,n,n,n,8.8,n,n
SMILES,S1P4 antag,KCC2 mod,S1P3 antagonist,RAM network inh,ROMK mod,S1P4 ag
CCc1c(C)nc(SCC(=O)Nc2nc(-c3ccc(OC)cc3)cs2)[nH]c1=O,n,x,n,11,n,n
O=C(Nc1ccccc1)c1ccc(-c2ccc(Br)cc2)o1,n,n,x,n,n,n
O=C(/C=C/c1ccccc1)NC(=S)NNC(=O)c1ccco1,n,6.4,x,n,n,n
CCn1c2ccccc2c2nc3cc(OC)c(OC)cc3nc21,n,x,n,9.3,x,n
CC(C)CCN1C(=O)c2ccc(C(=O)Nc3c[nH]c(=O)[nH]c3=O)cc2C1=O,n,n,n,n,n,n
C=CCn1c(SC)nc2sc3c(c2c1=O)CCc1ccccc1-3,n,n,n,9.0,n,n
